About 6,200 (1.7%) of roughly 360,000 compounds were called active.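 How the source made its calls: active means inhibition of at least 50% at 20 µM; inactive means the rest.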 The full list was thinned out, with actives kept by preference.

A short description of the assay: Peg3 promoter-driven luciferase inhibitors, primary screen, cell-based, HeLa, luciferase luminescence (AID 588405). The settings on record: HeLa PEG-Prom luciferase reporter, overnight, at 20 µM, hits give high values. A general note: Reporter assays use an easily measured gene product as a stand-in for the process of interest.
For the molecule `CCc1nc2ccc(C(=O)NCc3ccc(OC)cc3)cn2c1N(CC)Cc1cccc(Br)c1`, the inhibition (as a rule, the relative decrease from the control value, in per cent) was 19.4% (inactive).

Regarding `O=C(O)c1cc([N+](=O)[O-])c(Nc2cccc3ccccc23)c([N+](=O)[O-])c1`, the inhibition is 5.86% (inactive). The same measure for `Cc1ccc(S(=O)(=O)CCC(=O)OCC(=O)N(C)Cc2ccccc2)cc1`: -2.43% (inactive). As to `Cc1ccc(NN=C2C(=O)OC(C)(C)OC2=O)c(C)c1`, the inhibition is -290% (inactive).

`Cc1nc(C(F)(F)F)ccc1C(=O)N1CCC1(C)C(=O)NS(=O)(=O)c1ccc(F)cc1F` (stereo not drawn): the inhibition was -1.89% (inactive).

As for `COc1cccc(CNCCc2c[nH]c3ccccc23)c1OCc1ccccc1F`, the inhibition was 92.7% (active). With `CCCNC(=O)C1(C)CCCN(C(=O)c2cccc(OC(C)=O)c2C)C1` (stereo not drawn) the figure was -1.66% (inactive); with `CCOC(=O)c1sc(NC(=O)CCN2CCOCC2)c(C(=O)OCC)c1C`, 4.41% (inactive); with `CCN(CC)CCN(C(=O)c1ccc2c(c1)CCCC2)c1nc2c(OC)cccc2s1`, -7.74% (inactive). Regarding `COC(=O)/C=C\C(=O)Nc1cccc([N+](=O)[O-])c1`, the inhibition is 106% (active). Regarding `O=C(Nc1cccc2cccnc12)c1ccc2sc([C@H]3C[C@H](O)[C@@H](CO)O3)nc2c1`, the inhibition was -70.4% (inactive). Turning to `CCc1nc2ccc(C(=O)N(C)CCN(C)C)cn2c1N(CC)CCOC`, the inhibition was -8.52% (inactive).

`CC1(C(=O)NS(=O)(=O)c2cccc(F)c2)CCN1C(=O)Cc1cc(F)ccc1F` (stereo not drawn): the inhibition was 7.15% (inactive). With `Cc1ccc(-c2ccc(=O)n(Cc3ccc(F)cc3Cl)n2)cc1` the figure was 2.87% (inactive); with `Cc1ccc(NC(=S)N(CCCN2CCCC2)Cc2cccn2Cc2ccc(Cl)cc2)cc1`, 83.4% (active); with `COc1ccc(C(C#N)=C2C=CC(=NO)c3ccccc32)cc1`, -114% (inactive). The same measure for `O=C1NCC(c2ccccc2)(c2ccccc2)C(=O)N1`: -0.6% (inactive); for `CCCNC(=O)C1(C)CCN(C(=O)c2ccc(F)cc2Cl)C1` (stereo not drawn): 1.51% (inactive); for `COc1ccc(N2C(=O)CCC(C(=O)Nc3ccccn3)C2c2ccc(OC)c(OC)c2)cc1` (stereo not drawn): 12.5% (inactive).

Take `CCOc1ccc(N2CC(C(=O)N/N=C/c3sccc3C)CC2=O)cc1` (stereo not drawn): the inhibition was 13.4% (inactive).

In the case of `Nc1ncnc2c1ncn2[C@@H]1O[C@H](C(=O)NS(=O)(=O)c2c(Cl)nc3sccn23)[C@@H](O)[C@H]1O`, the inhibition is 8.22% (inactive). With `O=C(Nc1ccc(S(=O)(=O)N2CCOCC2)cc1)C1CCN(S(=O)(=O)c2ccc(Cl)cc2)CC1` the figure was 20.9% (inactive). The same measure for `CCOc1c(Nc2cccc(Cl)c2)c(=O)c1=O`: 19% (inactive).

Take `Oc1cccc2cc(-c3ccncc3)cnc12`: the inhibition was -97.7% (inactive). As to `CCOC(=O)Nc1ccc2c(c1)N(C(=O)CCN1CCN(CCO)CC1)c1ccccc1CC2`, the inhibition was 3.85% (inactive). With `CC1(C(=O)Nc2cccc3c2CCCC3)CCN1C(=O)C1(c2ccccc2)CC1` (stereo not drawn), the inhibition was 11.5% (inactive). Regarding `CCN(CC)S(=O)(=O)c1ccc(NC(=O)c2cnc(C)cn2)cc1`, the inhibition is -6.33% (inactive). Consider `C=CC[C@@H](CC(=O)N[C@@H](CO)Cc1ccccc1)C(=O)NCCOC(=O)[C@@H](CC=C)CC(=O)OC(C)(C)C`, for which the inhibition was 4.88% (inactive). In the case of `O=C(NCC(=O)N1CCN(c2ccccc2F)CC1)c1cccs1`, the inhibition was -57% (inactive). The same measure for `CC(C)CN(C(=O)COC(=O)c1ccc(Cl)c(N)c1)c1c(N)n(Cc2ccccc2)c(=O)[nH]c1=O`: -4.65% (inactive); for `CC(=O)Oc1ccc(Cn2c(C)c(C(=O)NCc3ccc(C#N)cc3)sc2=O)cc1`: 9.61% (inactive); for `CC(C)Nc1nc(NCCOc2ccccc2Cl)c2sccc2n1`: 34.3% (inactive). The same measure for `CCOC(=O)C1=C(C)OC(N)=C(C#N)C1c1cncc(-c2ccc(F)cc2)c1` (stereo not drawn): 101% (active); for `CCCn1c2ccccc2c2cnn(CC(=O)NCCCN3CCCCC3CC)c(=O)c21` (stereo not drawn): 17.1% (inactive); for `CCNC(=S)NNC(=O)c1ccc2ncccc2c1`: -28.3% (inactive). The same measure for `CC(C)[C@H](NC(=O)N1CC(=O)Nc2ccccc21)C(=O)N[C@@H](Cc1c[nH]c2ccccc12)C(=O)O`: 14.7% (inactive). Regarding `COC(=O)c1ccccc1N=NNc1ccc([N+](=O)[O-])cc1`, the inhibition is -132% (inactive). With `CN(C)C(=S)Nc1ccc(Br)cc1Cl`, the inhibition was 4.24% (inactive).

On to `NC(=O)CC[C@@H]1NC(=O)[C@H](CO)NC(=O)c2cc([N+](=O)[O-])cc(I)c2NCC[C@@H](C(N)=O)NC1=O`, for which the inhibition is 4.02% (inactive). For `COc1cc(SC)ccc1C(=O)Nc1nc(C)cs1`, the inhibition was 99.9% (active). The same measure for `CN(CCO)C(=O)c1nc[nH]c1C(=O)N(C)Cc1ccccc1`: -1.65% (inactive); for `CCOC(=O)c1ccccc1NC(=O)CSc1nc2c(sc(=S)n2CC)c(=O)[nH]1`: 8.72% (inactive). As for `O=C1/C(=C/c2ccc(F)cc2)SC(=S)N1CCCC(=O)N1CCCCC1CCO` (stereo not drawn), the inhibition was 58.3% (active).

Regarding `COc1ccc(C2CC(c3cccc(OC)c3)=NN2c2ccc(S(N)(=O)=O)cc2)cc1` (stereo not drawn), the inhibition was -21.8% (inactive).

Regarding `CCCNC(=O)C1(C)CCN(C(=O)c2ccccc2OC(F)(F)F)C1` (stereo not drawn), the inhibition was -13.6% (inactive).

For the molecule `CC1(C(=O)Nc2cccc3cccnc23)CCN1C(=O)CCC1CCCC1` (stereo not drawn), the inhibition is 10.3% (inactive). With `O=C1C(Cl)=C(Oc2ccccc2)C(=O)c2ccccc21` the figure was 104% (active); with `CCOC(=O)c1cc(-c2sc(NC(=O)c3ccccc3)nc2C)n(Cc2ccccc2)n1`, -5.67% (inactive); with `CCOC(=O)Cc1csc(NC(=O)COc2ccc3c(C)cc(=O)oc3c2)n1`, -3.01% (inactive).

`CCN(CC)c1ncnc2c1ncn2[C@H]1CN(Cc2cccs2)C[C@@H](CO)O1`: the inhibition was 5.39% (inactive).

In the case of `CN(Cc1ccccc1F)C(=O)C(Cc1ccccc1)NC(=O)c1ccccc1` (stereo not drawn), the inhibition was 53.2% (active). The same measure for `CC1CC(C)CN(CC(=O)N2c3ccccc3CCc3ccccc32)C1` (stereo not drawn): 9.54% (inactive). For the molecule `CSCCC(c1nnnn1Cc1ccccc1)N1CCN(C/C=C/c2ccccc2)CC1` (stereo not drawn), the inhibition is 11.4% (inactive). With `CCOC(=O)c1ccc(NC(=O)CNC(=O)c2ccco2)cc1` the figure was 102% (active); with `Cc1ccc(NS(=O)(=O)c2cc3c(cc2Br)NC(=O)CO3)cc1C`, 24.2% (inactive); with `CCCN(CCC)CCNC(=O)c1cc2c(C)nc3ccccc3c2o1`, 18.8% (inactive). With `N/C(=N\OC(=O)c1ccc([N+](=O)[O-])cc1)c1ccccn1`, the inhibition is 5.67% (inactive). With `Cc1nc2c(c(C)nn2-c2ccccc2)c(C)c1C`, the inhibition is 21.8% (inactive). The same measure for `CCCCC(=O)N/N=C(\C)CC(=O)Nc1cc(Cl)ccc1OC`: 93.5% (active).

Take `COc1ccc(NC(=O)c2sc(N3CCOCC3)nc2-c2ccccc2)c(OC)c1`: the inhibition is 20.4% (inactive). The same measure for `Cc1nc2c(OCc3ccc(Cl)cc3Cl)cccn2c1N(C)CC1CC1`: 27.9% (inactive); for `CCOC1=C2[C@H]([C@H]3C(=O)N(c4ccccc4)C(=O)[C@H]3C1)[C@@H](c1ccccc1)N(S(=O)(=O)c1ccc(C)cc1)[C@H]2c1ccccc1`: 16.4% (inactive); for `CCc1nc2ccc(C(=O)Nc3ccc(OC)c(OC)c3)cn2c1N(C)C(=O)c1cccc(OC)c1`: -9.49% (inactive).

Regarding `COc1ccc(C(C)(NC(C)=O)c2nc(-c3ccc(S(C)(=O)=O)cc3)cs2)cc1` (stereo not drawn), the inhibition was 7.41% (inactive). Regarding `C=C(C)COc1ccc(-c2ncncc2-c2ccc(OC)cc2)c(O)c1`, the inhibition is -25.6% (inactive).

Take `CCc1nc2c(OCCOc3ccc(F)cc3)cccn2c1N(C)C(=O)c1ccccc1F`: the inhibition was 14.6% (inactive). The same measure for `CC1(C)CCSC(/C=C/c2ccccc2)=N1`: 106% (active); for `COc1cc(/C=C2/C(=O)ON=C2C)ccc1OCc1cccc(F)c1`: 45.1% (inactive). With `CC1(C(=O)NCc2ccco2)Cc2c(-c3ccc4c(c3)OCO4)ccnc2O1` (stereo not drawn) the figure was 7.44% (inactive). As for `Cc1cc(Br)cn2c(Cc3cccc(F)c3)c(-c3cccc(Br)c3)nc12`, the inhibition is 33.6% (inactive).

Turning to `COc1ccc(-c2csc(C(O)c3cccc(Cl)c3)n2)cn1` (stereo not drawn), the inhibition was -7.77% (inactive).

`COc1ccc(NC(=O)c2cn(-c3ccccc3)nc2SC)cc1`: the inhibition is -78.1% (inactive). With `COCCSc1nnc(NC(=O)c2cc(OC)c(OC)cc2[N+](=O)[O-])s1` the figure was 7.25% (inactive); with `COc1ccc(Nc2nc(-c3cccnc3)nc3ccccc23)cn1`, 53.5% (active); with `O=[N+]([O-])c1ccc(C=Nc2ccc(Cl)cc2Cl)s1`, 47.5% (inactive). With `O=S(=O)(c1cccs1)N1CCN(Cc2ccccc2)CC1` the figure was 0.76% (inactive).

In the case of `CC1CCN(c2nc3c(c(=O)[nH]c(=O)n3C)n2CCCc2ccccc2)CC1`, the inhibition is -2.12% (inactive). On to `O=[N+]([O-])c1cc(S(=O)(=O)Nc2cccc(Cl)c2)ccc1N=Nc1c(O)[nH]c2ccccc12`, for which the inhibition was 65.1% (active). With `CN1C(=O)c2ccccc2C(C(=O)NCCCN2CCCC2)C1c1c[nH]c2ccccc12` (stereo not drawn), the inhibition was -1.25% (inactive). The same measure for `COc1cccc2sc(N(CCCN(C)C)C(=O)C(c3ccccc3)c3ccccc3)nc12`: 99.4% (active); for `CCc1ccc(OC2(C)CCN(CCOc3ccc(C)cc3)C2)cc1` (stereo not drawn): 15.4% (inactive); for `COc1ccc(OC)c(NC(=O)CN(C)CCOc2ccc(Br)cc2)c1`: 7.53% (inactive). Regarding `CC(=O)Nc1cncc(-c2ccccc2CO)n1`, the inhibition is 7.63% (inactive).

On to `O=C(CN1C(=O)NC2(CCOc3ccccc32)C1=O)NCc1ccc(F)cc1` (stereo not drawn), for which the inhibition is 20.2% (inactive). `O=C(NC(c1ccc(Cl)cc1)c1cnccn1)C1CCN(Cc2ccc(Cl)cc2)CC1` (stereo not drawn): the inhibition is 6.83% (inactive). As to `O=C(N=C1SC2CS(=O)(=O)CC2N1c1cc(Cl)ccc1Cl)C1CC1` (stereo not drawn), the inhibition is 3.34% (inactive). In the case of `Cc1cc2oc3ccc(NCCC4CCCN4C)cc3c(=O)c2cc1C` (stereo not drawn), the inhibition is 103% (active).

Take `OC(c1ccc(Cl)c(F)c1)c1ncc(-c2ccccc2Cl)[nH]1` (stereo not drawn): the inhibition is 17.5% (inactive).

The values are drawn from PubChem BioAssay AID588405 (Sanford-Burnham Center for Chemical Genomics, 2011).
